Source: PubChem BioAssay (EPA / NIEHS)
Results filed as inconclusive are left out. Calls of active or inactive are those of the source. Rule for the calls, unless noted: active = hit-call score of the fitted dose curve at least 0.9, where 1 is the maximum; inactive = score below 0.9.

Columns and labels:
[1] = read-out: Pyruvate Dehydrogenase Kinase 4 (PDK4), PDK4 (gene 5166); assay: LTEA_HepaRG_PDK4: Life Technologies and Expression Analysis (LTEA) Assay for Pyruvate Dehydrogenase Kinase 4 (PDK4) using HepaRG (AID 2283525); settings: mRNA level, 48 h; actives raise or lower the signal
Summary of the method: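 HepaRG (human liver line), 48 h chemical exposure, 8-pt half-log CRC top 100 uM, 0.5% DMSO vehicle, duplicates. Readout: TaqMan qRT-PCR of PDK4 mRNA, housekeeping-normalized; gain/loss fit relative to DMSO baseline.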

[2] = read-out: NAD(P)H dehydrogenase [quinone] 1 (NQO1), NQO1 (gene 1728); assay: LTEA_HepaRG_NQO1: Life Technologies and Expression Analysis (LTEA) Assay for NAD(P)H dehydrogenase [quinone] 1 (NQO1) using HepaRG (AID 2283526); settings: mRNA level, 48 h; actives raise or lower the signal
Summary of the method: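 Transcript induction or suppression is quantified by qRT-PCR in human HepaRG liver cells dosed for 48 hours. Eight half-log concentrations topping at 100 uM are used, with 0.5% DMSO as vehicle and baseline.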

[3] = read-out: Nuclear factor erythroid 2-related factor 2 (Homo sapiens) (UniProt Q16236); assay: LTEA_HepaRG_NFE2L2: Life Technologies and Expression Analysis (LTEA) Assay for Nuclear factor erythroid 2-related factor 2 (NFE2L2) Transcription Factor using HepaRG (AID 2283527); settings: mRNA level, 48 h; actives raise or lower the signal
Summary of the method: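 HepaRG, 48 h dosing, 8-pt half-log series from 100 uM in 0.5% DMSO, duplicates. Read-out: NFE2L2 mRNA by qRT-PCR (ACTB/GAPDH/POLR2A normalization). Bidirectional curve fit vs DMSO baseline.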

[4] = read-out: succinate dehydrogenase complex iron sulfur subunit B (SDHB), SDHB (gene 6390); assay: LTEA_HepaRG_SDHB: Life Technologies and Expression Analysis (LTEA) Assay for succinate dehydrogenase complex iron sulfur subunit B (SDHB) using HepaRG (AID 2283528); settings: mRNA level, 48 h; actives raise or lower the signal
Summary of the method: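 Readout is SDHB transcript level by qRT-PCR, normalised to three housekeeping genes and fitted bidirectionally against 0.5% DMSO vehicle. Human HepaRG cells were treated for 48 h at up to 100 uM.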

[5] = read-out: solute carrier (SLCO1B1), SLCO1B1 (gene 10599); assay: LTEA_HepaRG_SLCO1B1: Life Technologies and Expression Analysis (LTEA) Assay for solute carrier (SLCO1B1) using HepaRG (AID 2283530); settings: mRNA level, 48 h; actives raise or lower the signal
Summary of the method: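 Human HepaRG cultures treated for 48 h with an eight-concentration half-log series topping at 100 uM; SLCO1B1 measured by qRT-PCR and fitted bidirectionally relative to DMSO.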

[6] = read-out: sulfotransferase 2A1 (SULT2A1), SULT2A1 (gene 6822); assay: LTEA_HepaRG_SULT2A1: Life Technologies and Expression Analysis (LTEA) Assay for sulfotransferase 2A1 (SULT2A1) using HepaRG (AID 2283531); settings: mRNA level, 48 h; actives raise or lower the signal
Summary of the method: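 Gene-expression endpoint in a human liver cell line: SULT2A1 mRNA change after 48 h chemical treatment, curves fitted in both directions relative to 0.5% DMSO vehicle. Concentrations spanned eight half-log steps from 100 uM.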

[7] = read-out: Transforming Growth Factor (TGFA), TGFA (gene 7039); assay: LTEA_HepaRG_TGFA: Life Technologies and Expression Analysis (LTEA) Assay for Transforming Growth Factor (TGFA) using HepaRG (AID 2283532); settings: mRNA level, 48 h; actives raise or lower the signal
Summary of the method: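 qRT-PCR read-out of TGFA transcript, normalized to three housekeeping genes, fitted bidirectionally against 0.5% DMSO baseline. Human HepaRG cultures received chemicals for 48 h at eight half-log concentrations, top 100 uM.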

[8] = read-out: Transforming Growth Factor (TGFB1), TGFB1 (gene 7040); assay: LTEA_HepaRG_TGFB1: Life Technologies and Expression Analysis (LTEA) Assay for Transforming Growth Factor (TGFB1) Transporter using HepaRG (AID 2283533); settings: mRNA level, 48 h; actives raise or lower the signal
Summary of the method: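 Eight-point concentration-response (max 100 uM, half-log) in HepaRG under serum-free induction conditions, 48 h. TGFB1 mRNA by qRT-PCR, housekeeping-normalized.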

TIMP1, TIMP1 (gene 7076) = assay: LTEA_HepaRG_TIMP1: Life Technologies and Expression Analysis (LTEA) Assay for TIMP1 using HepaRG (AID 2283534); settings: mRNA level, 48 h; actives raise or lower the signal
Summary of the method: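 TIMP1 induction or repression in HepaRG cells after 48 h chemical exposure (eight concentrations, highest 100 uM), assessed by normalized qRT-PCR with bidirectional fitting to DMSO controls.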

[9] = read-out: Tumor necrosis factor receptor 1 (TNFRSF1A), TNFRSF1A (gene 7132); assay: LTEA_HepaRG_TNFRSF1A: Life Technologies and Expression Analysis (LTEA) Assay for Tumor necrosis factor receptor 1 (TNFRSF1A) using HepaRG (AID 2283535); settings: mRNA level, 48 h; actives raise or lower the signal
Summary of the method: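 Assay uses 48 h chemical treatment of differentiated HepaRG monolayers, tested in duplicate at eight concentrations from 100 uM downward in 0.5% DMSO. mRNA is normalized to ACTB, GAPDH and POLR2A, with induction or suppression fitted relative to vehicle.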

[10] = read-out: Thyroid Hormone Responsive (THRSP), THRSP (gene 7069); assay: LTEA_HepaRG_THRSP: Life Technologies and Expression Analysis (LTEA) Assay for Thyroid Hormone Responsive (THRSP) using HepaRG (AID 2283536); settings: mRNA level, 48 h; actives raise or lower the signal
Summary of the method: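 qRT-PCR read-out (Fluidigm TaqMan), housekeeping-normalized (ACTB/GAPDH/POLR2A). HepaRG, 48 h chemical exposure, 8-pt half-log series from 100 uM in 0.5% DMSO, duplicates. Bidirectional curve fit vs 0.5% DMSO baseline.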

[11] = read-out: Cellular tumor antigen p53 (Homo sapiens) (UniProt P04637); assay: LTEA_HepaRG_TP53: Life Technologies and Expression Analysis (LTEA) Assay for Tumor Protein P53 (TP53) using HepaRG (AID 2283537); settings: mRNA level, 48 h; actives raise or lower the signal
Summary of the method: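 Read-out is TP53 transcript level by microfluidic qRT-PCR, normalised to three housekeeping genes and fitted bidirectionally against DMSO. Human HepaRG cells received compounds for 48 h, highest concentration 100 uM.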

[12] = read-out: UDP glucuronosyltransferase (UGT1A1), UGT1A1 (gene 54658); assay: LTEA_HepaRG_UGT1A1: Life Technologies and Expression Analysis (LTEA) Assay for UDP glucuronosyltransferase (UGT1A1) using HepaRG (AID 2283538); settings: mRNA level, 48 h; actives raise or lower the signal
Summary of the method: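 Cells are plated, cultured 48 h, switched to serum-free induction medium, then dosed 48 h at eight concentrations (max 100 uM, 0.5% DMSO). RNA is isolated and UGT1A1 expression measured by qRT-PCR; changes versus DMSO are fitted in both directions.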

[13] = read-out: UDP glucuronosyltransferase (UGT1A6), UGT1A6 (gene 54578); assay: LTEA_HepaRG_UGT1A6: Life Technologies and Expression Analysis (LTEA) Assay for UDP glucuronosyltransferase (UGT1A6) using HepaRG (AID 2283539); settings: mRNA level, 48 h; actives raise or lower the signal
Summary of the method: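 Measures mRNA change in HepaRG hepatic cells exposed 48 h to chemicals (eight-point, maximum 100 uM, 0.5% DMSO vehicle) in serum-free induction medium. Expression normalized to endogenous controls; DMSO served as negative control and baseline.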

[14] = read-out: X-box binding protein 1 (XBP1), XBP1 (gene 7494); assay: LTEA_HepaRG_XBP1: Life Technologies and Expression Analysis (LTEA) Assay for X-box binding protein 1 (XBP1) using HepaRG (AID 2283540); settings: mRNA level, 48 h; actives raise or lower the signal
Summary of the method: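 Eight concentrations (half-log, highest 100 uM, 0.5% DMSO) tested in duplicate on HepaRG cells over 48 h in serum-free induction medium; qRT-PCR of XBP1 normalised to ACTB, GAPDH, POLR2A.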

[15] = LTEA_HepaRG_LDH_cytotoxicity: Cytotoxicity Assessment in the Life Technologies and Expression Analysis (LTEA) Assay (AID 2283563; active = hit-call score of the fitted dose curve at least 0.9, where 1 is the maximum;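 for AC50: LDH activity released into spent culture medium as a marker of cell death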)
Summary of the method: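 Spent-medium LDH after 48 h chemical exposure of HepaRG cells in serum-free induction medium; eight concentrations, half-log dilutions from 100 uM, duplicate wells, fitted upward relative to 0.5% DMSO.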

[16] = TOX21_p53_BLA_p2_viability: Viability Assessment in the Tox21 HCT-116 p53 Agonism Beta-lactamase Assay, Phase 2 (AID 2283591; active = hit-call score of the fitted dose curve at least 0.9, where 1 is the maximum;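 note: compound exposure lasted 16 h at 37 °C; actives lower the ATP signal meaning cytotoxicity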)
Summary of the method: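 HCT116 p53-bla cells, 4000/well, dosed after 5 h plating (217-fold dilution of DMSO stocks) and incubated 16 h at 37C. Viability taken as cellular ATP by CellTiter-Glo luminescence after 30 min RT; signal loss marks cytotoxicity.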

[17] = biological target: Cellular tumor antigen p53 (Homo sapiens) (UniProt P04637); assay: TOX21_p53_BLA_p2_ratio: Tox21 HCT-116 p53 Agonism Beta-lactamase Assay, Ratio, Phase 2 (AID 2283592; active = hit-call score of the fitted dose curve at least 0.9, where 1 is the maximum)
Summary of the method: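 DMSO-normalized, positive-direction endpoint derived from the 460 nm/530 nm FRET ratio in HCT116 p53 beta-lactamase reporter cells exposed 16 h at 37C and loaded with CCF4-AM for 2 h.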

[18] = read-out: Signal transducer and activator of transcription 3 (Homo sapiens) (UniProt P40763); assay: LTEA_HepaRG_STAT3: Life Technologies and Expression Analysis (LTEA) Assay for Signal transducer and activator of transcription (STAT3) using HepaRG (AID 2283529); settings: mRNA level, 48 h; actives raise or lower the signal
Summary of the method: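 HepaRG, 48 h exposure, 8-pt half-log series (top 100 uM), 0.5% DMSO vehicle, duplicates. Readout: STAT3 transcript by Fluidigm qRT-PCR, housekeeping-normalized; bidirectional fit vs DMSO baseline.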

[19] = ATG_XTT_Cytotoxicity: Cytotoxicity Assessment in the Attagene TRANS-FACTORIAL HepG2 Assay (AID 2283584; active = hit-call score of the fitted dose curve at least 0.9, where 1 is the maximum)
Summary of the method: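 24 h chemical exposure of reporter-transfected HepG2; XTT signal loss vs DMSO indicates cytotoxicity.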

Measured: AC50

Sequence of Signal transducer and activator of transcription 3 (Homo sapiens) (P40763 whole entry, looked up): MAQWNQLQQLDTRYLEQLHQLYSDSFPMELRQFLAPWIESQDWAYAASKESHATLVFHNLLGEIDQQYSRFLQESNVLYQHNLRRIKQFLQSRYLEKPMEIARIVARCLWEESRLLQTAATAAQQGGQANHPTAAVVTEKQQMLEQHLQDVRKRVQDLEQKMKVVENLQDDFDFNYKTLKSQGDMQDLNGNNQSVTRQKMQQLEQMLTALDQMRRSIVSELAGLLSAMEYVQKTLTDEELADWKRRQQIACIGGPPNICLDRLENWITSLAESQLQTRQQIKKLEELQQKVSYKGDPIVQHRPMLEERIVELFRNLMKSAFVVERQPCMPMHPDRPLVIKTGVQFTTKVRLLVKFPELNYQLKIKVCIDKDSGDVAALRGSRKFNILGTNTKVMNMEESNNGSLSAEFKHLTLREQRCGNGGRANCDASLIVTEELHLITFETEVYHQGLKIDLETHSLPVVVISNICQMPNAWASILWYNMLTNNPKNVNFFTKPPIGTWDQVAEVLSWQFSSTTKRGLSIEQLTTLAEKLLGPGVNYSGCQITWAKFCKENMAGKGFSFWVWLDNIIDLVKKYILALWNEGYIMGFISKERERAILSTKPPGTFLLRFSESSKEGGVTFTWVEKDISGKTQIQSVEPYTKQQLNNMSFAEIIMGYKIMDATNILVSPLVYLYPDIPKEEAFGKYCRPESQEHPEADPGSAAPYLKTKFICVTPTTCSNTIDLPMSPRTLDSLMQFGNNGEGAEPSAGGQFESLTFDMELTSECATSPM
Sequence of Nuclear factor erythroid 2-related factor 2 (Homo sapiens) (Q16236 whole entry, looked up): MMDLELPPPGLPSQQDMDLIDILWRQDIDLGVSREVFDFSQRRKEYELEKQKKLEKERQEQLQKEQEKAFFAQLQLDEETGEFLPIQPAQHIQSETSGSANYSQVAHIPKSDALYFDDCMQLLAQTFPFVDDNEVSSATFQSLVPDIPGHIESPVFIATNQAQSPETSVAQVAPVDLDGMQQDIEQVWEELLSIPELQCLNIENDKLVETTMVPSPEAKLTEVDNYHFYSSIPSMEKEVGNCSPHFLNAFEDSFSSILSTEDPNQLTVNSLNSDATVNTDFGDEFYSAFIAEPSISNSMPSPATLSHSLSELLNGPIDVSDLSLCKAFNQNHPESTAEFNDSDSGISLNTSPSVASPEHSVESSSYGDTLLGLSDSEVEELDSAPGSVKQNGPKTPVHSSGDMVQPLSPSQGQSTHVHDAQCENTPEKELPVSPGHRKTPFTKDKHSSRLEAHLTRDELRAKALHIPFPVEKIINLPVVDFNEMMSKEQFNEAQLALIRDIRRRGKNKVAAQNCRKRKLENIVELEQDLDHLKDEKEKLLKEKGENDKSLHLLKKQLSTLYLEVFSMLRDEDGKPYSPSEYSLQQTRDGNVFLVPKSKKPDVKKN
Sequence of Cellular tumor antigen p53 (Homo sapiens) (P04637 whole entry, looked up): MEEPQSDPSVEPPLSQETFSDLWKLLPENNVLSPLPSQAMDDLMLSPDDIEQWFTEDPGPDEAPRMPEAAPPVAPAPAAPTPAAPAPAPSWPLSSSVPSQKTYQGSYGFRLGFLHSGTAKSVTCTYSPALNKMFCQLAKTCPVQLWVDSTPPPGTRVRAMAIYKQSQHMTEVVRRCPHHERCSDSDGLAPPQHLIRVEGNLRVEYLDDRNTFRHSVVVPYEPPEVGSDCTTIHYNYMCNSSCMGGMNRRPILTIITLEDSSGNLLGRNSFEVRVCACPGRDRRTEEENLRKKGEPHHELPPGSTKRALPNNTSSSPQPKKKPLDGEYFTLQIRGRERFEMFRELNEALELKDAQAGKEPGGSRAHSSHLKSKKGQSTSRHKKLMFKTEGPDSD

CC(C)=CCC/C(C)=C/CO
not listed: [18] | [19]
inactive: all other assays above

Cc1ccc(N)cc1O
active: [10] 25.2 µM
not listed: [6] | TIMP1, TIMP1 (gene 7076) | [19]
inactive: all other assays above

CCOC(=O)CC(CC(=O)OCC)(OC(C)=O)C(=O)OCC
not listed: [6] | TIMP1, TIMP1 (gene 7076) | [10] | [16]
inactive: all other assays above

Cc1ccc(S(=O)(=O)O)cc1C
not listed: [6] | TIMP1, TIMP1 (gene 7076)
inactive: all other assays above

Oc1ccc2c(c1)-c1ccccc1C2
active: [1] 25.2 µM | [3] 21.4 µM | [10] 13.9 µM | [12] 30.4 µM
not listed: [6] | [18]
inactive: all other assays above

COC(=O)CC(=O)OC
not listed: [6] | [18] | [19]
inactive: all other assays above

CCOc1cccc(-n2cc(C(=O)N3CCN(c4cc(C(=O)O)c5ccccc5c4)CC3)nc2-c2ccc(C)cc2)c1
inactive: [3]
active: [1] 89.3 µM | [2] 78.4 µM | [4] 82.3 µM | [5] 37.4 µM | [7] 88.7 µM | [8] 83.7 µM | [9] 80.3 µM | [11] 91.5 µM | [12] 75.9 µM | [13] 75.1 µM | [14] 88.1 µM | [15] 36.3 µM | [16] 10.6 µM | [17] 18 µM

O=C1OC(=O)C2C3C=CC(C3)C12 (stereo unspecified)
not listed: [6] | [10] | [18]
inactive: all other assays above

C=CCCCCCCCCC(=O)O
not listed: [6] | [10] | [18]
inactive: all other assays above

O=c1[nH]c2ccc(S(=O)CCN3CCC(Cc4ccc(F)cc4)CC3)cc2o1 (stereo unspecified)
active: [1] 14.7 µM | [4] 50 µM
not listed: [6] | TIMP1, TIMP1 (gene 7076) | [10] | [16] | [18] | [19]
inactive: all other assays above

CCCC(=O)OCC
not listed: [6] | [16] | [18] | [19]
inactive: all other assays above

COC(=O)c1c(Cl)c(Cl)c(C(=O)OC)c(Cl)c1Cl
not listed: [6] | [10] | [18]
inactive: all other assays above

CC(C)=CCCC(C)=CC=O
not listed: [6] | [10] | [16] | [18]
inactive: all other assays above

Nc1nc2ncc(CNc3ccc(C(=O)N[C@@H](CCC(=O)O)C(=O)O)cc3)nc2c(=O)[nH]1
not listed: TIMP1, TIMP1 (gene 7076) | [18]
inactive: all other assays above

Cn1c(=O)cc(Oc2ccc(F)cc2F)c2cnc(NCC(C)(C)O)nc21
active: [3] 1.3 µM
not listed: TIMP1, TIMP1 (gene 7076) | [10] | [17] | [18]
inactive: all other assays above

CNCc1ccc(NC(=O)c2c[nH]c3c2C(=O)CCC3)cc1
not listed: TIMP1, TIMP1 (gene 7076) | [10] | [16] | [18] | [19]
inactive: all other assays above

CCCCCCCCCCCCCCCO
not listed: [5] | [6] | TIMP1, TIMP1 (gene 7076) | [18]
inactive: all other assays above
